About 4,000 (2.1%) of roughly 190,000 compounds were called active. Cut-off read from the data, not from the text of the source: active = inhibition above about 58%; inactive = the rest, inconclusive results apart; tested in S. cerevisiae. This excerpt belongs to a sample that is enriched for actives.
Assay: growth inhibition of WT strain, primary screen, mitochondrial fusion inhibitor project, WT and mutant strains, chemical genetic (AID 1362)
Settings: mitochondrial fusion phenotypic screen, at 10 µM
[1] = WT strain, growth inhibition, stronger effect = higher value

SMILES | inhibition [1] | inhibition (mutant strain inhibition)
COc1cccc(/C=N/NC(=O)c2cccc([N+](=O)[O-])c2)c1OS(=O)(=O)c1ccc(C)cc1 | -5.41% (inactive) | -3.16%
Nc1ccc(Nc2ccccc2)cc1 | 74.9% (active) | 46%
Cc1noc(COc2ccccc2OCc2onc(C)c2Cl)c1Cl | 64% (active) | 31.8%
O=C(CCCn1c(=O)c2sccc2n(CC(=O)NCC2CCCO2)c1=O)NCc1ccco1 (stereo not drawn) | 2.48% (inactive) | 3.2%
CN(C(=O)COc1ccccc1)c1nnc(-c2ccncc2)s1 | 22.6% (inactive) | 9.04%
Cc1ccccc1CSc1nnc(-c2ccccc2)c(=O)[nH]1 | 12.9% (inactive) | -13.6%
COC(=O)C1=C(C)NC(=O)/C1=C/c1ccc(CNS(=O)(=O)c2ccc(C)cc2)o1 | -8.5% (inactive) | 0.18%
CCc1cccc(C)c1NC(=S)N(CCCN1CCN(C)CC1)Cc1cccs1 | 4.55% (inactive) | 8.76%
CC(NC(=S)Nc1ccccc1)C1COc2ccccc2O1 (stereo not drawn) | 5.96% (inactive) | 2.67%
Cc1ccc(OCc2n[nH]c(=S)n2-c2ccccc2)cc1 | 11.4% (inactive) | 20.6%
CC(C)C(c1nnnn1C(C)(C)C)N1CCN(Cc2cccnc2)CC1 (stereo not drawn) | -10.2% (inactive) | 0.92%
S=c1[nH]nc(COc2ccccc2)n1-c1ccccc1 | -7.14% (inactive) | -7.05%
CCNC(=S)NNC(=O)c1ccc2ncccc2c1 | -18.5% (inactive) | -0.98%
CC1(C)CCCC2=C1CC1C(=O)N(c3ccccc3)C(=O)C1C2 (stereo not drawn) | 6.4% (inactive) | -1.63%
NS(=O)(=O)c1ccc(CCNC(=S)Nc2ccc(S(N)(=O)=O)cc2)cc1 | -5.98% (inactive) | -14.5%
Brc1ccc(CSc2ccc(-c3ccco3)nn2)cc1 | 12.2% (inactive) | -1.7%
CCOc1ccc(NC(=O)CCC(=O)N/N=C/c2ccc([N+](=O)[O-])s2)cc1 | 60.3% (active) | 17.2%
CCN(c1ccc2c(c1)OCO2)S(=O)(=O)c1cc(Br)cc2c1N(C(=O)C1CC1)CC2 | 82.3% (active) | 13.7%
COc1cccc(C2c3[nH]c4ccccc4c3CCN2Cc2cccc(C)n2)c1 (stereo not drawn) | 40.2% (inactive) | 33.8%
Cc1cc(C)n(-c2nnc(N3CCN(c4ccccc4)CC3)nn2)n1 | 12.1% (inactive) | 10.8%
CCOC(=O)Cc1csc(NC(=O)CSc2nc(C)cc(=O)[nH]2)n1 | 15.9% (inactive) | 18.4%
NC(=O)c1ccc(NC(=O)COC(=O)C(Cc2ccccc2)NC(=O)c2ccccc2)cc1 (stereo not drawn) | -21.4% (inactive) | -11.6%
COc1ccc(N2CCN(Cc3ccc(Br)s3)CC2)cc1 | 20.2% (inactive) | 14.9%
O=C1c2ccccc2S(=O)(=O)N1CC(O)Cn1c2ccccc2c2ccccc21 (stereo not drawn) | 84.5% (active) | 45.8%
